The results in this text go back to ChEMBL document CHEMBL3988442, “University of Dundee, Small-Polar-MMV Screening Library” (2021).

Structures are written as SMILES.

This assay deals with AMP-activated protein kinase, AMPK (Homo sapiens) (UniProt P54646+O43741+P54619+Q9UGJ0+Q9Y478+Q13131+Q9UGI9). Put plainly: AMP-dependent Kinase enzyme assay. An in vitro enzyme assay that detects ADP turnover that is directly proportional to AMPK activity. This uses naive AMPK that is activated during the assay with MK-8722. The class given is functional. Further details: scale not given: direction of the effect not stated beside the values. Conditions: 30 µM.
As for `O=C(NCCc1cc(N2CCOCC2)nc(N2CCCC2)n1)C1CC1`, the Percent Effect amounted to 13.9%.

For the compound `Cc1occc1CNc1ncccc1S(N)(=O)=O`, the Percent Effect was determined as 6.37%.

With `O=C(CCC1CCCN(C(=O)CCc2ccc(F)c(F)c2)C1)NC1CC1` (stereo not given), the Percent Effect was 5.21%.

For `CC(C)(CNc1cccc(Cl)c1)NC(=O)C1CCCN(CC(N)=O)C1` (stereo not given), the Percent Effect was 40.1%.

With `Cc1ccc(N(CCC#N)C(=O)CCc2cscn2)cc1C`, the Percent Effect is -7.79%.

Regarding `CC1(C)CC1(C(=O)N1CC(c2cccnc2)C1)c1ccccc1F` (stereo not given), the Percent Effect is -6.17%.

Regarding `CCOC(=O)N1CCN(C(=O)Cn2ccc3ncccc3c2=O)CC1`, the Percent Effect was -0.626%.

As to `CS(=O)(=O)c1ccc(CN2C[C@H]3CC[C@@H]2CN(c2ncccn2)C3)cc1`, the Percent Effect worked out at 9.64%.

For `CCc1ccc(C(=O)N2CCCCC2CNS(C)(=O)=O)o1` (stereo not given), the Percent Effect is -5.12%.

For `CCN(C)C[C@@H]1CN(C(=O)c2cc(-c3ccc(F)cc3)n[nH]2)C[C@@H]1CO`, the Percent Effect worked out at 9.6%.

For `CC(C)COc1cncc(N2CCCN(c3ncccn3)CC2)n1`, the Percent Effect is 65.1%.

Turning to `Cc1cccnc1NC(=O)c1ccc(F)c(S(=O)(=O)N2CCC2)c1`, the Percent Effect is -5.84%.

Turning to `Cc1cc(C)n(CCN2CCC(N(C)Cc3nnc(C)n3C)C2)n1` (stereo not given), the Percent Effect was determined as 3.54%.

For `Cc1cnn(C2CN(CC(O)COc3ccc(C#N)cc3)C2)c1` (stereo not given), the Percent Effect is -78.4%.

As for `CC(=O)c1cnc(NCCN2CCCC2)nc1C`, the Percent Effect was -8.98%.

As to `Cc1cc(-c2cnc(N3CCCC3)nc2C(C)C)on1`, the Percent Effect turned out to be 16.6%.

`COC(=O)c1occc1Cn1cc(Br)cn1`: the Percent Effect was -0.99%.

For the compound `COCCS(=O)(=O)NCc1ccc(N(C)C)c(C)c1`, the Percent Effect was 6.36%.

Regarding `O=C(c1cc(C2CC2)nc2onc(-c3ccccc3)c12)N1CCOCC1`, the Percent Effect worked out at 4.72%.

Take `Cc1cnn(C2CCCN(C(=O)c3cc[nH]n3)C2)c1` (stereo not given): the Percent Effect was -0.778%.

For the compound `COc1ccc(NCCC(=O)NCc2cccnc2N(C)C)cc1`, the Percent Effect was found to be 22.9%.

As to `N#CC1COCCN1C(=O)c1ccc2cc[nH]c2c1` (stereo not given), the Percent Effect worked out at 6.24%.

`CC(C)(C)c1nc(CC(=O)NCCC(=O)Nc2ccncc2)cs1`: the Percent Effect was -4.57%.

As to `CC(C)(C)c1cn2c(n1)C(CNCc1ccccn1)CCC2` (stereo not given), the Percent Effect was -3.66%.

As to `NC(=O)C1CCN(CCCNC(=O)Nc2nncs2)CC1`, the Percent Effect came out at 1.35%.

In the case of `O=C(C1CC(c2cccc(F)c2)=NO1)N1CCc2ccccc21` (stereo not given), the Percent Effect is 13.6%.

`O=C(c1cc(-c2ccccc2)nc2onc(C3CC3)c12)N1CC[C@H](O)C1`: the Percent Effect worked out at 4.85%.

Consider `CCc1n[nH]c(C(=O)N2CCC3(CCCN(CCOC)C3=O)C2)c1C` (stereo not given), for which the Percent Effect was determined as 6.73%.

With `Cc1cc(CN2CCN(S(=O)(=O)c3c(C)c(Cl)cc(C)c3Cl)CC2)on1`, the Percent Effect is -3.43%.

As for `CC(C)O[C@H]1CN(C(=O)CCN2CCCCO2)C[C@@H]1O`, the Percent Effect was -7.14%.

With `CC(C)N(CC(N)=O)C(=O)CCC(=O)c1ccc(F)cc1F`, the Percent Effect was -2.63%.

In the case of `CN(Cc1cc(Br)cn1C)C(=O)c1cccnc1`, the Percent Effect is -0.766%.

For `Cc1cc(N2CCOC(c3ccccn3)C2)nc(N)n1` (stereo not given), the Percent Effect turned out to be 10.1%.

For `CCc1nc(CSc2nnc(N)n2C2CC2)no1`, the Percent Effect is 7.62%.

Consider `Cc1cc(C)nc(NC2CCN(CCOC(C)C)CC2)n1`, for which the Percent Effect stood at 7.53%.

For `CCC[C@@H]1CN(Cc2cnc3c(S(C)(=O)=O)cnn3c2)C[C@H]1N(C)C`, the Percent Effect is -10.1%.

On to `COc1ccc(CCN2CCCC(n3cncn3)C2)cc1` (stereo not given), for which the Percent Effect amounted to 0.286%.

For `O=C(NCC(O)c1ccc(F)cc1)C1CCN(C2CCCCC2)CC1` (stereo not given), the Percent Effect was -8.77%.

Consider `Cc1ccccc1N1CCCN(C(=O)CCc2nncn2C)CC1`, for which the Percent Effect was -4.54%.

`CCc1nc(CCNc2ncccn2)sc1C`: the Percent Effect was -7.35%.
